Results filed as inconclusive are left out. The source made the active and inactive calls. The call rests on the fitted dose curve; in most records, active means well fitted cell-killing curve with a large enough effect; inconclusive means small, poorly fitted or top-dose-only effect, or effect the other way; inactive means no such curve, though single readings can be large or run the other way.
Test: Viability qHTS for spleen associated tyrosine kinase inhibitor (SYKi) drug resistant MV4-11 cells (AID 1963824); further: nearly all actives have a fitted effect of over 35% in size
Conditions: SYKi-resistant MV4-11 viability, CellTiter-Glo, 72 h; series mostly up to 45 µM; viability, % of control: at the top concentration
Procedure, shortened: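 CellTiter-Glo luminescence, read 10 min after reagent addition, reports viability after a 72 hr compound exposure. Cells are an MV4-11 line made resistant to SYK inhibition, seeded at 500 per well onto compound-containing plates.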
Potency means the concentration at half of the fitted maximal effect.

SMILES | Potency | viability, % of control
[2H]C([2H])([2H])C(OC(=O)[C@H](C)N[P@](=O)(OC[C@H]1O[C@@H](n2ccc(=O)[nH]c2=O)[C@](C)(F)[C@@H]1O)Oc1ccccc1)C([2H])([2H])[2H] | 9.2 µM (active) | 
OC1(CN2CCC(COc3noc4cccc(O[C@@H]5CCOC5)c34)CC2)CCOCC1 |  | 61% (inactive)
OC(CC1c2ccccc2-c2cncn21)C1CCCCC1 (stereo not given) | 20.6 µM (active) | 
O=C(O)CCc1nccc2c1[nH]c1ccccc12 | 23.1 µM (active) | 
NC(N)=NCCC[C@H](NC(=O)c1sccc1NS(=O)(=O)c1cccc2nsnc12)C(=O)O |  | 74.7% (inactive)
COC(=O)C1C(c2ccc(O)cc2)C(C(=O)OC)C1c1ccc(O)cc1 (stereo not given) | 10.1 µM (active) | 
NC(N)=NC(=O)c1cnn(-c2cccc3ncccc23)c1C1CC1 | 3.26 µM (active) | 
CCCCNc1ccc(-c2ccc(CN3CCOCC3)cn2)c(NC2CCC(O)CC2)c1 (stereo not given) | 0.0502 µM (active) | 
O=C(Nc1ccc(Cl)cc1)c1ccccc1NCc1ccncc1 | 11.6 µM (active) | 
COc1cc(C)c(C(=O)Oc2cc(C)c(C(=O)Oc3cc(C)c(C(=O)NC(C)C(=O)O)c(O)c3)c(O[C@@H]3O[C@H](CO)[C@@H](O)[C@H](O)[C@H]3OC(C)=O)c2)c(OC)c1 (stereo not given in full) |  | 80.3% [at 17.3 µM] (inactive)
COC(=O)C1=CO[C@@H](O[C@@H]2O[C@H](CO)[C@@H](O)[C@H](O)[C@H]2O)[C@@H]2C(CO)=CC[C@]12O |  | 97.3% [at 17.3 µM] (inactive)
Cc1cc(C)c(NC(=O)N(Cc2ccc3c(c2)Cc2ccccc2-3)C2CCCCCC2)c(C)c1 | 16.4 µM (active) | 
Cc1cccc(C)c1OCc1cc(C(=O)N2CCC(c3ccncc3)CC2)no1 | 9.2 µM (active) | 
COc1ccc(Oc2c(Cl)cnn(C3c4ccccc4-c4ccccc43)c2=O)cc1 | 14.6 µM (active) | 
Cn1cc(CCn2cnc(-c3cnn(C)c3)c2-c2ccc(C#N)cc2)cn1 |  | 102% (inactive)
Nc1nc2ccc([N+](=O)[O-])cc2s1 | 27.3 µM (active) | 
CCc1cccc(CC)c1-n1c(C=C(C)C)c(C(=O)N2CCNCC2)cc(-c2nc(-c3ccc(C(F)(F)F)cc3)cs2)c1=O |  | 5.72% [at 17.3 µM] (inactive)
Cc1ccnc(NC(=O)C(C)c2cccc(C(=O)c3ccccc3)c2)c1 (stereo not given) | 23.1 µM (active) | 
C/C=C/C=C/C=C/C(=O)N(C)C(C(=O)NC(C)C(=O)N1CCCC1C(N)=O)C(C)C (stereo not given) |  | 94% [at 17.3 µM] (inactive)
COc1cc(/C=C/C(=O)O[C@H]2[C@H](O)[C@@H](CO)O[C@@]2(CO)O[C@H]2O[C@H](CO)[C@@H](O)[C@H](O)[C@H]2O)ccc1O |  | 97.1% [at 17.3 µM] (inactive)

SMILES | Potency | viability, % of control
Cc1cc(F)c(Nc2ncnc3cc(OCc4ccccc4)ccc23)cc1O | 14.6 µM (active) | 
C=C1CCN([C@H](C)[C@](O)(Cn2cncn2)c2ccc(F)cc2F)CC1 | 14.6 µM (active) | 
Cn1c(CO)c(-c2ccccc2)c2cc([N+](=O)[O-])ccc21 | 23.1 µM (active) | 
O=S(=O)(c1ccccc1)N(CC(F)(F)F)c1ccc(C(O)(C(F)(F)F)C(F)(F)F)cc1 | 8.2 µM (active) | 
CC1CC2OCC3(O)CCC(O)C(C14CC(c1ccoc1)OC4=O)C23CO (stereo not given) |  | 93.8% (inactive)
CC(C)(C)c1ccc(-c2nc3c(N4CCN(Cc5ccc6nccnc6c5)CC4)cccc3[nH]2)cc1 | 8.2 µM (active) | 
CC1(C)[C@@H]2CC=C(CO[C@@H]3O[C@H](CO[C@@H]4OC[C@H](O)[C@H](O)[C@H]4O)[C@@H](O)[C@H](O)[C@H]3O)[C@H]1C2 |  | 99.9% [at 17.3 µM] (inactive)
C[C@@H]1C(=O)O[C@H]2[C@H]1CC[C@@]1(C)C(=O)C=C[C@@](C)(O)[C@H]21 |  | 102% (inactive)
CC1C(=O)CC2C3C(O)CC(C(=O)O)C12CC3(C)C (stereo not given) | 20.6 µM (active) | 
COC(=O)CC(O)C1OC(c2ccccc2)C(O)C1O (stereo not given) |  | 55.5% (inactive)
C[C@@]12CC[C@@H]3[C@@](CC[C@H]4[C@@]3(C)CCC[C@@]4(C)C(=O)O)(CC1=O)C2 |  | 69.8% (inactive)
Cc1ccc(NS(=O)(=O)c2cc3c(cc2N(C)C)CCC(=O)N3)cc1C | 18.4 µM (active) | 
Cc1ccc(NC(=O)C(C)C)cc1C1CCN(Cc2ccc(Oc3ccc(F)c(F)c3)cc2)CC1 | 4.61 µM (active) | 
C[C@@H]1O[C@@H](O[C@H]2[C@H](O[C@H]3[C@H](O[C@H]4CC[C@@]5(C)C(CC[C@]6(C)C5CC=C5[C@@H]7CC(C)(C)C[C@@H](O)[C@]7(C)CC[C@]56C)[C@@]4(C)CO)O[C@H](C(=O)O)[C@@H](O)[C@@H]3O)O[C@H](C(=O)O)[C@H](O)[C@@H]2O)[C@H](O)[C@H](O)[C@H]1O (stereo not given in full) |  | 86.7% [at 9.25 µM] (inactive)
C=C1C(=O)O[C@@H]2/C=C(/C)CC3C=C(C[C@H](OC(=O)/C(C)=C\C)[C@@H]12)C(=O)O3 (stereo not given in full) | 2.55 µM (active) | 
C[C@@H]1C[C@H](O[C@@H]2O[C@H](CO[C@@H]3OC[C@](O)(CO)[C@H]3O)[C@@H](O)[C@H](O)[C@H]2O)CC(C)(C)[C@H]1/C=C/[C@@H](C)O |  | 68.9% [at 17.3 µM] (inactive)
C/C=C1/[C@H](O[C@@H]2O[C@H](CO)[C@@H](O)[C@H](O)[C@H]2O)OC=C(C(=O)OC)[C@H]1CC(=O)O[C@@H]1O[C@H](CO)[C@@H](O)[C@H](O)[C@H]1O |  | 106% [at 17.3 µM] (inactive)
C=C1C(=O)O[C@@H]2C[C@H](C)[C@@H]3CC(=O)C(C)=C3C[C@H]12 | 1.16 µM (active) | 
COc1cc(CN(CCN)C(=O)c2cccs2)ccc1OCc1ccccc1 | 16.4 µM (active) | 
Cn1nccc1-c1ccccc1Oc1ccc(S(=O)(=O)Nc2nccs2)cc1C#N | 13 µM (active) | 

— PubChem BioAssay (NCATS)
